Bioassay records as filed in PubChem BioAssay.
Ecoli WT expand: blocks growth of wild type E. coli BW25113. OD600 absorbance. growth inhibition, % at 100 µM. 0.15% of 98,000 active;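 active = growth inhibition above about 50% at one test dose, limit read from the data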;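 note: growth measured after 20 h incubation at 37 °C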
Mac1 fbg enh: CD11b/CD18-fibrinogen binding enhancement; AID 1499; P05107+P11215; 0.07% of 93,000 active; activation, % at 10 µM; K562 CD11b/CD18 adhesion to fibrinogen, ATPlite luminescence;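 active = 10 µM primary screen giving 50% or more activity, confirmed by 40% or more on retest at that dose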
Target sequence (P05107 whole entry, looked up, other chains not shown): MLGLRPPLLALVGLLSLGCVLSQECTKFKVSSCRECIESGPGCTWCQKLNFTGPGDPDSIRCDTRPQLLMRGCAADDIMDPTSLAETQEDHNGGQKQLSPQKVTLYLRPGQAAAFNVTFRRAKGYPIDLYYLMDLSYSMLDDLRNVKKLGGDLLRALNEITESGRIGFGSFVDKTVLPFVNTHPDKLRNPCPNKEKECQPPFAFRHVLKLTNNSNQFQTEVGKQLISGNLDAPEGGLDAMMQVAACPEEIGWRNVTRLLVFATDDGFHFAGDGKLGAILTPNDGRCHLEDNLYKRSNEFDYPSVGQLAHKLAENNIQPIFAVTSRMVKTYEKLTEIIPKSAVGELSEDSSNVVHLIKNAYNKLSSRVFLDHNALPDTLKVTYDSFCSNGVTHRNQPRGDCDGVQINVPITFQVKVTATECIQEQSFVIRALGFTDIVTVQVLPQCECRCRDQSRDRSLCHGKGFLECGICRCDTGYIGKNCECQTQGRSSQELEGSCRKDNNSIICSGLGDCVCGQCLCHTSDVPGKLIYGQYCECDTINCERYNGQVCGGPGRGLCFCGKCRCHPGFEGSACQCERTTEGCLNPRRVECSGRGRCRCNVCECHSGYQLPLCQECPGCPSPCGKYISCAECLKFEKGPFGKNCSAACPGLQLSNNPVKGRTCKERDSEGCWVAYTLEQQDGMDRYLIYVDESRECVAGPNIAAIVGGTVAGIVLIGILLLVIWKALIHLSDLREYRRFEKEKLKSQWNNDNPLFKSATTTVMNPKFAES
Mac1 fbg inh: blocks human CD11b/CD18 adhesion to fibrinogen. 0.54% of 93,000 active. inhibition, % at 10 µM. K562 CD11b/CD18 adhesion to fibrinogen, ATPlite luminescence; Mn2+ added to activate the integrin. P05107+P11215. AID 1497;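 active = primary inhibition of 50% or more at 10 µM, then 40% or more on retest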
Cav32 inh: human Cav3.2 channel inhibition, primary screen; O95180; Cav3.2-expressing cells, Fluo-4 calcium fluorescence FDSS; stronger effect = lower value; B-score at 10 µM; 4% of 100,000 active;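 active = single-dose well whose peak fluorescence ratio is a statistical outlier from its plate by either plate-standardised score or position-corrected B-score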
* marks the source's active call; other numbers are inactive results; / = no result given. Shown is part of a subset that was picked to be rich in hits.

SMILES	Ecoli WT expand	Mac1 fbg enh	Mac1 fbg inh	Cav32 inh
Cc1ccc(CN2C(=O)CCSc3ccc(Cl)cc32)cc1	0.0	-6.8	18.3	-4.9*
CCOC(=O)CN1C(=O)N[C@@H](c2ccccc2)[C@H](C(C)=O)[C@H]1C	/	/	/	-0.424
C[C@H]1CCC[C@]2(O[C@H](CCO)C[C@@H](O)[C@@H]2O)O1	/	/	/	0.198
CC(Oc1ccccc1)c1ccnn1S(=O)(=O)c1ccccc1 (centres undefined)	7.0	5.6	-21.6	-6.42*
Cc1ccc2[nH]c3c(NCc4ccco4)ncnc3c2c1	30.0	-6.7	76.2*	-0.0393
O=C(C1CCCN(S(=O)(=O)c2ccc(F)cc2)C1)N(Cc1cccs1)C1CC1 (centres undefined)	-7.0	-2.5	-0.3	-4.08*
Cc1cc(C(=O)CN(Cc2ccc(F)cc2)S(=O)(=O)c2ccc3c(c2)OCCO3)c(C)n1C	-14.0	0.2	-14.2	-2.88*
CC(C)CCNC(=O)C(c1ccco1)N(Cc1cccs1)C(=O)Cn1nnc2ccccc21 (centres undefined)	-8.0	1.6	-8.7	-4.66*
CCOC(=O)C1=C(C)N(CCCC(=O)O)C(=O)NC1c1ccccc1OS(=O)(=O)c1ccc(C)cc1 (centres undefined)	/	/	/	0.979
O=c1oc(-c2ccc(Br)o2)nc2ccccc12	-6.0	0.9	-10.2	0.0757
O=C(COc1ccc(Br)cc1Br)NC(=S)N1CCCc2ccccc21	0.0	-6.2	60.2*	-2.92
COc1ccc(C2NC(=S)N(c3ccccc3)C(C)=C2C(=O)Nc2ccccc2)cc1 (centres undefined)	-5.0	-1.1	11.4	-2.69
CC(C)C1Cc2c(sc3[nH]c(=S)n(Cc4ccccc4)c(=O)c23)CO1 (centres undefined)	0.0	-5.7	53.2*	-2.61
Cc1ccc(S(=O)(=O)N2CCCC2)cc1S(=O)(=O)N1CCCC1	5.0	4.6	-14.1	1.53
CCOC(=O)CNC(=O)c1sc2ncnc(N3CCc4ccccc4C3)c2c1C	-9.0	-2.3	18.5	/
Cc1ccc(Cn2cc(SCC(N)=O)c3ccccc32)cc1	/	/	/	0.482
N#CCC(CNc1ncc(C(F)(F)F)cc1Cl)OC(=O)c1c(F)cccc1F (centres undefined)	/	/	/	-3.72*
COc1ccc(C(=O)NCc2ccc3c(c2)OCO3)cc1S(=O)(=O)N(C)Cc1ccccc1	/	1.4	16.5	/
CN1CCN(c2ccc([N+](=O)[O-])cc2C(=O)c2ccc(Br)cc2)CC1	-5.0	/	/	-1.77
Cc1ccc(-c2nn(-c3ccccc3)cc2/C=N/NC(=O)CSc2nnc(C)n2-c2ccccc2)cc1	-5.0	-2.6	28.3	-4.47*
CC(c1ccco1)N(C(=O)CSc1ccc(Br)cc1)c1ccccn1 (centres undefined)	-1.0	-1.1	1.3	-4.54*
COC(=O)C1=NN(C(=O)c2ccc(C)cc2)C(O)(c2ccc(Cl)cc2)C1 (centres undefined)	9.0	0.1	21.9	-3.22*
c1csc(COc2ccccc2CNC2CCCCC2)c1	/	-0.8	-18.0	/
Cc1ccc(S(=O)(=O)Nc2cc3c(C(=O)Nc4ccccc4)c(C)oc3c3ccccc23)cc1	/	5.2	-10.0	/
CCCCCC(=O)Nc1cccc(C2=NOC3(C2)C[C@@H](C(N)=O)N(C(=O)CC(c2ccccc2)c2ccccc2)C3)c1 (some centres undefined)	/	/	/	-1.77
SMILES	Ecoli WT expand	Mac1 fbg enh	Mac1 fbg inh	Cav32 inh
O=C(OCc1nc2ccccc2[nH]1)C12CC3CC(CC(C3)C1)C2	5.0	/	/	-6.7*
Cc1cccc(OCc2nc(C#N)c(NCc3ccc4c(c3)OCO4)o2)c1	-19.0	0.7	10.7	-6.8*
CC(C)N(Cc1nc(-c2ccccc2)no1)C(=O)CSc1ccccc1	-5.0	-3.1	10.0	-4.24*
COc1ccc(OC)c(C2C(C#N)=C(N)Oc3cc(N)ccc32)c1 (centres undefined)	-2.0	10.5	-13.2	-0.869
Cn1c(SCC(=O)NCCc2ccccc2)nnc1-c1ccco1	6.0	/	/	0.107
Cc1ccccc1NC(=O)CSc1nnc(Cc2cccn2C)n1-c1ccc(F)cc1	-4.0	7.1	2.6	-1.43
CC1CCCC(NC(=O)CSc2nnnn2C)C1C (centres undefined)	-2.0	-1.7	-3.1	-4.68*
COc1ccccc1OCCCn1cc(C#N)c2ccccc21	-8.0	1.5	-3.6	-4.45*
C=CCNc1ncnc2c1cnn2-c1ccc(Cl)cc1	-5.0	1.0	0.4	-0.0286
Cc1cc(NC(=O)Cn2nc3c(cc2=O)CCCC3)ccc1Br	8.0	-2.2	-7.8	-6.16*
O=C(C1=C[C@H](c2coc3ccccc3c2=O)C[C@H](OCCCCO)O1)N1CCN(Cc2ccc3c(c2)OCO3)CC1	/	/	/	0.173
COc1ccc(CCNC(=O)c2ccc(-c3ccc([N+](=O)[O-])cc3Cl)o2)cc1	/	-2.6	22.3	/
O=C(N/N=C/c1ccc(Cl)cc1)Nc1ccccc1	-4.0	/	/	-6.52*
CCOc1ccc(C(=O)Nc2cccc(-c3nc4cccnc4o3)c2)cc1Cl	-7.0	55.1*	-2.2	-0.829
CCCCC(=O)Nc1ccc(C(=O)N2CCC(C(=O)OCC)CC2)cc1	-10.0	-2.6	-31.5	0.637
Cc1ccc(C(C(=O)NC2CCCCC2)N(Cc2ccco2)C(=O)Cc2c[nH]c3ccccc23)o1 (centres undefined)	-12.0	0.6	14.4	-10*
COCCn1c(=NC(=O)CSC(C)=O)sc2cc(F)ccc21	-1.0	-0.4	4.9	-8.7*
N#CC1=C(N)Oc2c(O)cc3ccccc3c2C1c1ccsc1 (centres undefined)	/	-3.3	69.6*	/
CC(C)(C)NC(=O)COC(=O)/C=C/c1ccc(F)cc1	/	-0.4	0.6	/
O=C(Cc1ccccc1)N/N=C/c1ccccc1OCc1ccc(Cl)cc1	-6.0	/	/	-0.75
CN(C(=O)c1ccc2c(=O)n3c(nc2c1)CCCCC3)c1ccccc1	-13.0	/	/	0.576
COCCNc1nc(-c2cc(-c3ccc(Cl)cc3)on2)cc(C(C)C)n1	/	/	/	0.678
CCCNS(=O)(=O)c1ccc(CCC(=O)Nc2cc(Cl)ccc2Oc2ccccc2)cc1	/	/	/	-6.98*
CCN(CC)c1ccc2cc(C(=O)Nc3ccccn3)c(=O)oc2c1	-9.0	/	/	-3.42
Cc1cc(C(=O)CN2C(=O)NC3(CCCc4ccccc43)C2=O)c(C)n1Cc1ccccc1 (centres undefined)	-8.0	42.2	-20.6	-4.4*
SMILES	Ecoli WT expand	Mac1 fbg enh	Mac1 fbg inh	Cav32 inh
O=S(=O)(NCCSc1ccccc1)c1ccc2c(c1)OCCO2	4.0	-3.0	8.8	-4.96*
COc1cc(NC(=O)CC2NCCNC2=O)cc(OC)c1 (centres undefined)	-2.0	-5.5	1.6	-3.66
O=C(NNC(=O)c1cccnc1)Nc1cccc(Cl)c1Cl	/	0.7	-8.5	/
COc1ccc(/C=N\NC(=O)c2cc(O)c(O)c(O)c2)cc1CN1CCN(c2ccc(F)cc2)CC1	/	56.8	-14.8	/
Cc1cc(NC(=O)C(C)C)ncc1NC(=O)Cc1ccccc1	6.0	-4.9	-8.6	-4.02*
CCN(CC)c1ccc(/C=C(/C#N)c2nc3ccc(C)cc3[nH]2)c(OC(C)C)c1	-14.0	/	/	-5.47*
N#C/C(=C\c1ccc(N2CCOCC2)o1)c1ccccc1	-2.0	-4.3	10.9	-2.63
COc1ccc(CCNC(=O)C2CCN(c3ccc(N4CCOCC4)nn3)CC2)c(OC)c1	1.0	5.3	0.4	1.8
COc1ccc(-c2csc3ncnc(Oc4cccc5ccc(C)nc45)c23)cc1	/	8.1	5.6	/
O=C(CSCc1nc2ccccc2[nH]1)N1CCN(c2cccc(Cl)c2)CC1	-5.0	-5.7	3.1	-3.54*
